# Experiments:
# [1] = target: T1, ETS1 (UniProt P14921); assay: ETS1 binding intensity (PBM fluorescence), ETS1 alone (arbitrary fluorescence units); higher = stronger binding; conditions: ETS1 concentration 1 nM; RUNX1 concentration 0 nM
# T1 sequence: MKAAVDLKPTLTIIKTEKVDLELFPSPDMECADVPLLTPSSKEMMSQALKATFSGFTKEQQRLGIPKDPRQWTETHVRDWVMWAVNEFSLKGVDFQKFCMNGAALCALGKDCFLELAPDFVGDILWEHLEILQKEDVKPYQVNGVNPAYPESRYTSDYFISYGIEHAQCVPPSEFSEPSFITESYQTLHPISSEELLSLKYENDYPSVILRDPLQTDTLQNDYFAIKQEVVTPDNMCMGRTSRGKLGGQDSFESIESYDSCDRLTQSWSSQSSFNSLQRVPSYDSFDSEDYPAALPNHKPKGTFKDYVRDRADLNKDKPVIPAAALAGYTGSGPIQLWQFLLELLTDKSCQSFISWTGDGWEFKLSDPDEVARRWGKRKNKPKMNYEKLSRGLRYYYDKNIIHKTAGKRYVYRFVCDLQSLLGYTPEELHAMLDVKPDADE
# [2] = target: RUNX1 (UniProt Q01196); assay: RUNX1 binding intensity (PBM fluorescence), RUNX1 alone (arbitrary fluorescence units); higher = stronger binding; conditions: RUNX1 concentration 2 nM; ETS1 concentration 0 nM
# Protocol: (§1)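 Cooperative gcPBM on 36-bp genomic probes with neighbouring ETS1 and RUNX1 sites. Recombinant human RUNX1 (2 nM) was incubated alone or with ETS1 (25 nM) and detected with anti-RUNX1 antibody plus Alexa488 secondary. Values are medians over 4 replicate spots; the RUNX1+ETS1 data were normalised to the RUNX1-only data. The probes sit in constant array flanks that are not printed.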
# [3] = target: T1, ETS1; assay: ETS1 binding intensity (PBM fluorescence) in presence of RUNX1, normalised to ETS1-only experiment (arbitrary fluorescence units); higher = stronger binding; conditions: ETS1 concentration 1 nM; RUNX1 concentration 25 nM
# [4] = target: RUNX1 (UniProt Q01196); assay: RUNX1 binding intensity (PBM fluorescence) in presence of ETS1, normalised to RUNX1-only experiment (arbitrary fluorescence units); higher = stronger binding; conditions: RUNX1 concentration 2 nM; ETS1 concentration 25 nM
# Protocol: as §1
# 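Throughout, for RUNX1 binding intensity (PBM fluorescence) in presence of ETS1, normalised to RUNX1-only experiment: Full-length recombinant human ETS1 or RUNX1 bound to double-stranded 36-bp genomic probes on microarrays, detected by protein-specific primary antibody and Alexa488 secondary, spot fluorescence as median of four replicate spots.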
# 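Throughout, for RUNX1 binding intensity (PBM fluorescence), RUNX1 alone: Full-length recombinant human RUNX1 bound to double-stranded 36-bp genomic probes on a high-density microarray, scored as Alexa488 fluorescence per spot via anti-RUNX1 antibody, median of four replicate spots.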
# Chain of RUNX1 (Q01196 whole entry): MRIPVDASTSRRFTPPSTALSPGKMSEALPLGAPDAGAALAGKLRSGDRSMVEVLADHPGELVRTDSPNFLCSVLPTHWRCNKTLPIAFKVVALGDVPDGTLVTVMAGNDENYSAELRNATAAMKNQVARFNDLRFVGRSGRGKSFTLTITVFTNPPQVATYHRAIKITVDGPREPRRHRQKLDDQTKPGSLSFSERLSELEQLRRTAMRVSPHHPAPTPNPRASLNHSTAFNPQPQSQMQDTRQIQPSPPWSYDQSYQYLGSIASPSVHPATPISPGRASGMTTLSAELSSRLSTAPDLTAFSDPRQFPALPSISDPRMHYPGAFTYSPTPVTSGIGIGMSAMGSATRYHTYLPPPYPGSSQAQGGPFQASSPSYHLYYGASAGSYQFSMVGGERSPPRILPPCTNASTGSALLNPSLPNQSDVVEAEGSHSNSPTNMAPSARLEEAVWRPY
sequence,measurement,setting,value
AATGCCGGATATTGGTTCTGGTAAGCCACAAAAAAG,ETS1 binding intensity,[1],1720
same,RUNX1 binding intensity,[2],836
same,ETS1 binding intensity,[3],4090
same,RUNX1 binding intensity,[4],1390
TGCGCCGGAAGTGCATGAGCTGCCGATGTGGTGCTT,ETS1 binding intensity,[1],4760
same,RUNX1 binding intensity,[2],715
same,ETS1 binding intensity,[3],5410
same,RUNX1 binding intensity,[4],1220
GACAGCAACTCCACTTCCTGTGGGCGAGGGCCCTGT,ETS1 binding intensity,[1],1850
same,RUNX1 binding intensity,[2],835
same,ETS1 binding intensity,[3],2270
same,RUNX1 binding intensity,[4],1790
CTCGCGATTCCTCTTCCGCTGCGGTCTCCTTAACAC,ETS1 binding intensity,[1],634
same,RUNX1 binding intensity,[2],1290
same,ETS1 binding intensity,[3],841
same,RUNX1 binding intensity,[4],2170
CCAGAGCACATCCTACACGCACCACAACCTGAAAAC,ETS1 binding intensity,[1],453
same,RUNX1 binding intensity,[2],1250
same,ETS1 binding intensity,[3],396
same,RUNX1 binding intensity,[4],1470
CACGGAGCCACTTCCGGCGGCTGTGGGCGCAAAACC,ETS1 binding intensity,[1],3620
same,RUNX1 binding intensity,[2],752
same,ETS1 binding intensity,[3],4210
same,RUNX1 binding intensity,[4],3120
TGACATGGCTTCCGCCTTGGGCTTTGTGGTCTCCCA,ETS1 binding intensity,[1],513
same,RUNX1 binding intensity,[2],890
same,ETS1 binding intensity,[3],1150
same,RUNX1 binding intensity,[4],1760
TGTTTTCGCTCTTCCTGGCCTTGCGGGCAGCCAGGA,ETS1 binding intensity,[1],390
same,RUNX1 binding intensity,[2],1060
same,ETS1 binding intensity,[3],783
same,RUNX1 binding intensity,[4],1510
ATCTTCAGGAAGCGGTATCAACCTGAAAACCACCAC,ETS1 binding intensity,[1],561
same,RUNX1 binding intensity,[2],772
same,ETS1 binding intensity,[3],870
same,RUNX1 binding intensity,[4],1250
CAGCTAGCCGGAAGAAGCTGCGGCGACAGCGTCCTG,ETS1 binding intensity,[1],1690
same,RUNX1 binding intensity,[2],759
same,ETS1 binding intensity,[3],2110
same,RUNX1 binding intensity,[4],1020
GAGAGGAGGATGTTGTCAGATACCCACAAATGAGAA,ETS1 binding intensity,[1],566
same,RUNX1 binding intensity,[2],812
same,ETS1 binding intensity,[3],621
same,RUNX1 binding intensity,[4],889
GCCCCCATGCTTCCTGTTGTGGGAGATGAAGTGTGG,ETS1 binding intensity,[1],1710
same,RUNX1 binding intensity,[2],878
same,ETS1 binding intensity,[3],1710
same,RUNX1 binding intensity,[4],1650
AAGTTCTTCCGGGTCTGCAGTCTGTGGTGTGTTTGC,ETS1 binding intensity,[1],478
same,RUNX1 binding intensity,[2],810
same,ETS1 binding intensity,[3],422
same,RUNX1 binding intensity,[4],1710
AAACCAGAGAGGAAGTGGCACCACATGGCCAGACTG,ETS1 binding intensity,[1],2030
same,RUNX1 binding intensity,[2],755
same,ETS1 binding intensity,[3],2150
same,RUNX1 binding intensity,[4],1140
ACTCCCTAGAGCAGGAAGCCTGTGGTTTGTAATTGG,ETS1 binding intensity,[1],1140
same,RUNX1 binding intensity,[2],1040
same,ETS1 binding intensity,[3],7950
same,RUNX1 binding intensity,[4],1480
TCTAGTAAAAGAGGAAGTTCTTAACCACATTTCCAT,ETS1 binding intensity,[1],2100
same,RUNX1 binding intensity,[2],1020
same,ETS1 binding intensity,[3],9250
same,RUNX1 binding intensity,[4],1620
GTGGGGGTGACAGGATGCGGGTAGAGGGCTCAGCCA,ETS1 binding intensity,[1],1950
same,RUNX1 binding intensity,[2],909
same,ETS1 binding intensity,[3],2770
same,RUNX1 binding intensity,[4],1460
GGAGGAAGTGACACCCACCCACTGCCCCCGCAAGGT,ETS1 binding intensity,[1],962
same,RUNX1 binding intensity,[2],797
same,ETS1 binding intensity,[3],987
same,RUNX1 binding intensity,[4],963
CACCGGAAAAGGCAAGCGCGGCCGCGCGGTTGGCGC,ETS1 binding intensity,[1],675
same,RUNX1 binding intensity,[2],745
same,ETS1 binding intensity,[3],1090
same,RUNX1 binding intensity,[4],1160
CAGCTGCTGACAGGAAAACCACAGTGGAAGGGGAAG,ETS1 binding intensity,[1],848
same,RUNX1 binding intensity,[2],898
same,ETS1 binding intensity,[3],1550
same,RUNX1 binding intensity,[4],1050
AACCCGGAAGTGGACACGGAGCTCGGCTGCGGCTCC,ETS1 binding intensity,[1],1750
same,RUNX1 binding intensity,[2],705
same,ETS1 binding intensity,[3],2240
same,RUNX1 binding intensity,[4],1530
GTCTTCCTTCCTGAGAATCTTAACCACCAGCTTGCC,ETS1 binding intensity,[1],434
same,RUNX1 binding intensity,[2],1350
same,ETS1 binding intensity,[3],483
same,RUNX1 binding intensity,[4],2050
CAGCGGAAGAAAGACCTGCCACCTCCACCACAAAGA,ETS1 binding intensity,[1],440
same,RUNX1 binding intensity,[2],1000
same,ETS1 binding intensity,[3],471
same,RUNX1 binding intensity,[4],925
ATTTTTCCTTCCTTCTCCCGTCCCCGCAGAGTGCAA,ETS1 binding intensity,[1],507
same,RUNX1 binding intensity,[2],1540
same,ETS1 binding intensity,[3],465
same,RUNX1 binding intensity,[4],1520
AACACCACTTCCTACTGTGAAACCACACTGTATTTG,ETS1 binding intensity,[1],456
same,RUNX1 binding intensity,[2],1200
same,ETS1 binding intensity,[3],588
same,RUNX1 binding intensity,[4],2980
AGGGTTACAATTTCCGTAAACCACAGAAGCAGCAGA,ETS1 binding intensity,[1],550
same,RUNX1 binding intensity,[2],1450
same,ETS1 binding intensity,[3],979
same,RUNX1 binding intensity,[4],2560
CCTCTGAGGCAGGAAGCTGCGGTGAAGTCTGAAGTT,ETS1 binding intensity,[1],3300
same,RUNX1 binding intensity,[2],871
same,ETS1 binding intensity,[3],11800
same,RUNX1 binding intensity,[4],2070
GATACAGTGCTCAGGAAACCACATGAAACCAGAGTA,ETS1 binding intensity,[1],451
same,RUNX1 binding intensity,[2],924
same,ETS1 binding intensity,[3],948
same,RUNX1 binding intensity,[4],972
AACGGACCCGGAAGGGGCAGGTCTTGTGGGCGGGTC,ETS1 binding intensity,[1],814
same,RUNX1 binding intensity,[2],822
same,ETS1 binding intensity,[3],1420
same,RUNX1 binding intensity,[4],904
GCTTACACTTCCTCCCTGAACCCCTGCGGTTTCACA,ETS1 binding intensity,[1],511
same,RUNX1 binding intensity,[2],4160
same,ETS1 binding intensity,[3],1960
same,RUNX1 binding intensity,[4],10200
TGCCGCGGATACCCAGCCAGCGGCAGTGCGGTTAAC,ETS1 binding intensity,[1],349
same,RUNX1 binding intensity,[2],1140
same,ETS1 binding intensity,[3],955
same,RUNX1 binding intensity,[4],1210
CCAACAGTACCCTTCCTCCCTTAACCACAAGACTGA,ETS1 binding intensity,[1],445
same,RUNX1 binding intensity,[2],5500
same,ETS1 binding intensity,[3],2090
same,RUNX1 binding intensity,[4],6290
AGAAAAGGAAATGGTGGGCTGCACACCACAGCTCAC,ETS1 binding intensity,[1],477
same,RUNX1 binding intensity,[2],728
same,ETS1 binding intensity,[3],461
same,RUNX1 binding intensity,[4],1130
CTTTTCCATGCAGGAAGTGGTTTTTAGAGTGTAGAG,ETS1 binding intensity,[1],7750
same,RUNX1 binding intensity,[2],896
same,ETS1 binding intensity,[3],20100
same,RUNX1 binding intensity,[4],2920
CTACCCTCCCTCTTCCTGTGGTTTCTCAAACATGTC,ETS1 binding intensity,[1],729
same,RUNX1 binding intensity,[2],2470
same,ETS1 binding intensity,[3],937
same,RUNX1 binding intensity,[4],5090
CCAAAATTGCCACGGAAACCACATCTTTCAGGCGAG,ETS1 binding intensity,[1],486
same,RUNX1 binding intensity,[2],1520
same,ETS1 binding intensity,[3],687
same,RUNX1 binding intensity,[4],1620
ACAACCCGGAAGTTGGCGCAGCGCGGTTGCCAATGG,ETS1 binding intensity,[1],4350
same,RUNX1 binding intensity,[2],671
same,ETS1 binding intensity,[3],4910
same,RUNX1 binding intensity,[4],1300
GTGGATTTCACATCCTGTCCTAGCGGTATGTTTGTC,ETS1 binding intensity,[1],1470
same,RUNX1 binding intensity,[2],783
same,ETS1 binding intensity,[3],1610
same,RUNX1 binding intensity,[4],1750
ACCTCAGGTACCGGAAGACCACAATTCCCAGGAGTC,ETS1 binding intensity,[1],2950
same,RUNX1 binding intensity,[2],965
same,ETS1 binding intensity,[3],4740
same,RUNX1 binding intensity,[4],1740
GCCCGCCCCGGAAGTGCAAACTGTGTGGTCTGGCAG,ETS1 binding intensity,[1],3980
same,RUNX1 binding intensity,[2],867
same,ETS1 binding intensity,[3],7090
same,RUNX1 binding intensity,[4],1330
AGGACCTAACACTCAGGAAGTGGTCAACCTTGCTGC,ETS1 binding intensity,[1],2760
same,RUNX1 binding intensity,[2],897
same,ETS1 binding intensity,[3],3710
same,RUNX1 binding intensity,[4],1420

# From the supplement of paper PMC10681739
